Hits are enriched below; roughly 2.5% of the tested compounds scored in any of these assays.
Pol beta inh – qHTS Assay for Inhibitors of DNA Polymerase Beta | P06746 | AID 485314, 2010 | hit rate 1.3% among 340,000 | Pol beta primer extension/strand displacement, fluorescence kinetic | Potency, µM (highest dose often 114 µM), inactives show at the highest dose activity change, negative = inhibition, most hits filed as inhibitors; further: on the % scale 0 is the no-effect control and ±100 the full control effect
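Reaction started by 50 nM substrate onto compound-treated Pol beta (10 nM, 15 min preincubation, room temperature); plates read at 0 min and 10 min. Normalized concentration-effect data fitted by four-parameter Hill equation.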
POLH inh – qHTS for Inhibitors of Polymerase Eta. hit rate 1.2% among 390,000. Potency, µM (titrated, usually from 114 µM), inactives show at the top dose activity change, negative = inhibition, usual class: inhibitors. DNA polymerase eta (Homo sapiens), Q9Y253. recombinant Pol eta, fluorescent DNA replication assay; further: on the % scale 0 is the no-effect control and ±100 the full control effect
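Pol eta (10 nM) was preincubated with compounds for 15 min at room temperature, after which fluorescent replication substrate (50 nM final) was added to start the reaction. Fluorescence was read kinetically at 0 and 10 min.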
L3MBTL1 block – qHTS Assay for the Inhibitors of L3MBTL1. Lethal(3)malignant brain tumor-like protein 1 (Homo sapiens), Q9Y468. AlphaScreen L3MBTL1–H3K9me1 peptide binding. Potency, µM (top dose mostly 57.1 µM), without a hit: at the top dose activity, negative = inhibition, hits mostly inhibitors. hit rate 0.66% among 230,000; further: on the % scale 0 is the no-effect control and ±100 the full control effect; nearly all actives have a fitted effect of over 60% in size
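AlphaScreen assay: L3MBTL1 (50 nM final) was preincubated 30 min at room temperature with biotinylated H3(1-15)K9me1 peptide (75 nM final), then 30 min with library compounds; streptavidin donor and nickel chelate acceptor beads (10 ug/mL final) added, 30 min dark.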
POLI inh – qHTS for Inhibitors of Polymerase Iota. Pol iota fluorescent replication assay, 10 min. hit rate 1% among 390,000. AID 588590, 2011. DNA polymerase iota (Homo sapiens), Q9UNA4. Potency, µM (highest dose often 115 µM), for inactives: at the top dose activity, negative = inhibition, usual class: inhibitors
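Fluorescent replication assay read twice, at 0 min and 10 min after adding 50 nM (final) substrate. Enzyme (10 nM) and compounds were first incubated 15 min at room temperature; enzyme-free buffer wells were negative controls.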
APEX1 inh – qHTS Assay for Inhibitors of the Human Apurinic/apyrimidinic Endonuclease 1 (APE1) | DNA repair nuclease/redox regulator APEX1 (Homo sapiens), P27695 | recombinant APE1, TAMRA/BHQ-2 abasic DNA cleavage fluorescence | Potency, µM (titrated, usually from 65.8 µM), without a hit: at the top dose activity change, negative = inhibition, actives largely listed as inhibitors | hit rate 0.35% among 350,000;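 further: plate controls were vehicle for no effect and reference inhibitor for full effect; nearly all actives have a fitted effect of over 55% in size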
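APE1 at 0.75 nM final was preincubated with compound 15 min at room temperature, then 50 nM double-stranded THF abasic-site substrate (5'-TAMRA/3'-BHQ-2) was added. Fluorescence (ex 525/em 598 nm) was read kinetically; third-minus-first read gave activity.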
Pol kappa inh – qHTS for Inhibitors of Polymerase Kappa. DNA polymerase kappa (Homo sapiens), Q9UBT6. purified Pol kappa, fluorescent DNA synthesis assay, 10 min. Potency, µM (titrated, usually from 107 µM), for the others: at the top dose activity, negative = inhibition, actives largely listed as inhibitors. hit rate 0.53% among 400,000; further: on the % scale 0 is the no-effect control and ±100 the full control effect
Target sequence (Q9UBT6 whole entry, looked up): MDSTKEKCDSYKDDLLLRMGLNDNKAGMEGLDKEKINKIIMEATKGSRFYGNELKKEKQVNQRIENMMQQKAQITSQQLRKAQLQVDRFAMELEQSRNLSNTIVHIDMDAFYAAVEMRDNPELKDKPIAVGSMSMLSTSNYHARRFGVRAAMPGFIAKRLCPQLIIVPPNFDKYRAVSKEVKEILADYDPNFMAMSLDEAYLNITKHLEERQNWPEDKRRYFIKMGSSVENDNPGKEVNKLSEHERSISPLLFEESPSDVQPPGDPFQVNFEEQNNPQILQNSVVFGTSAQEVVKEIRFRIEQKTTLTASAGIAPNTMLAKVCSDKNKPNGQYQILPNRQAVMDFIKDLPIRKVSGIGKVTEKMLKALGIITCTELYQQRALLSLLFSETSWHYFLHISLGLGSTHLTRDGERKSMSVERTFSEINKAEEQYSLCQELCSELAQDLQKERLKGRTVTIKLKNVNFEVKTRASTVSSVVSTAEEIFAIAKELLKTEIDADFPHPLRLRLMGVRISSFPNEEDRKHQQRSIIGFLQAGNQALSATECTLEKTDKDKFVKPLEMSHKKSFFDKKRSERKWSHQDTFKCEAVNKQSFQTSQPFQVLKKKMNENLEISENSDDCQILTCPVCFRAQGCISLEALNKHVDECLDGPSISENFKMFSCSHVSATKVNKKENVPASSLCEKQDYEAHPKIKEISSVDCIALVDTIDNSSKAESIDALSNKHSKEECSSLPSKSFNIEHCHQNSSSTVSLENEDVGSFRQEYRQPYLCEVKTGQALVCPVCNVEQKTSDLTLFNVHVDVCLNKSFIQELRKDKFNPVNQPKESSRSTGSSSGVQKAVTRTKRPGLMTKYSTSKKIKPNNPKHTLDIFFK
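First, compounds were pin-transferred onto 10 nM Pol kappa. After 15 min at room temperature, substrate was added to 50 nM final. Fluorescence was then measured kinetically at 0 and 10 min.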
Active calls of the source: *; ? = inconclusive; nt = no result given; [ ] = another dose, or the depositor's remark. The call rests on the fitted dose curve; in most records, active means well fitted curve in the direction sought with a large enough effect; inconclusive means small, poorly fitted or top-dose-only effect, or another doubt; inactive means no such curve, though single readings can be large; an effect the other way counts as inactive or inconclusive. Potency means the concentration at half of the fitted maximal effect.

SMILES	Pol beta inh	POLH inh	L3MBTL1 block	POLI inh	APEX1 inh	Pol kappa inh
CN(CCc1ccc(Cl)c(Cl)c1)[C@H]1CCCC[C@H]1N1CCCC1	nt	nt	nt	nt	2.3%	-4.6%[19.4 µM]
NC(N)=NCCC[C@@H](N)C(=O)O	nt	nt	nt	nt	12.3%	3.7%[19.4 µM]
CC1COC2=C1C(=O)C(=O)c1c2ccc2c1CCCC2(C)C (configuration not stated)	nt	nt	nt	nt	?	28.2µM*
Cc1ccc(N2C(=O)NC(=O)/C(=C\C=C\c3ccco3)C2=O)cc1	?	50.1µM*	nt	17.8µM*	?	-99.7%
O=C(c1ccccc1)c1ccc2nc(N3CCN(c4ccc(F)cc4)CC3)c3nncn3c2c1	35.0%	-7.7%	nt	-0.5%	nt	0.9%
O=c1c2ccccc2nc(-c2ccco2)n1-c1ccccc1	13.0%	-19.5%	-11.4%	8.3%	7.3%	-9.4%
C[C@]12CC[C@@H]3c4ccc(OC(=O)N(CCCl)CCCl)cc4CC[C@H]3[C@@H]1CC[C@@H]2O	nt	nt	nt	nt	nt	8.91µM*
O=C1CCC2(O)C3Cc4ccc(O)c5c4C2(CCN3Cc2ccoc2)C1O5 (configuration not stated)	nt	28.2µM*	nt	nt	nt	nt
C[C@]12CC[C@@H]3c4cc(O)c(O)cc4CC[C@H]3[C@@H]1CC[C@@H]2O	?	5.1%	nt	-21.9%	7.3%	-12.6%
Cc1ccc(N2C(=O)/C(=C/c3ccc(CN(CCC#N)S(C)(=O)=O)o3)C(=O)NC2=S)cc1C	20µM*	nt	?	nt	?	nt
CN(C)C(=O)Oc1ccc(Cl)c2ccccc12	8.2%	2.5%	nt	5.8%	22.7%	1.8%
N[C@@H](Cc1cc(Br)c(O)c(Br)c1)C(=O)O	22.4µM*	nt	?	nt	12.8%	nt
CC1CCN(S(=O)(=O)c2ccc(NN=C(C#N)C#N)cc2)CC1	-1.2%	nt	nt	nt	-8.1%	nt
O=C(C1CCCN(S(=O)(=O)c2ccc(F)cc2)C1)N1CCOCC1 (configuration not stated)	nt	-11.2%	nt	47.8%	nt	6.8%
O=C(CSc1nnc(NC(=O)C2CC2)s1)NCc1ccccc1Cl	-12.8%	0.1%	nt	31.5%	-4.6%	0.1%
Cc1cc(/C=C2/C(=O)NC(=O)N(c3ccccc3)C2=O)c(C)n1-c1ccc(F)cc1	nt	?	nt	?	nt	-17.7%
COc1ccc(/C=C2/C(=O)NC(=O)N(Cc3ccco3)C2=O)cc1	10µM*	nt	8.91µM*	nt	13.1%	nt
Cc1cccc(N2C(=O)NC(=O)/C(=C/c3ccc([N+](=O)[O-])o3)C2=O)c1	5.62µM*	2.51µM*	6.31µM*	3.16µM*	?	8.91µM*
CN(C)c1ccc(/C=C2\C(=O)NC(=O)N(Cc3ccc(F)cc3)C2=O)cc1	22.7%	-3.9%	nt	19.0%	10.7%	-4.7%
Cc1ccc(S(=O)(=O)N(CC(=O)N/N=C\c2cccs2)c2cccc3cccnc23)cc1	39.8µM*	?	-13.9%	?	-11.9%	-10.2%
CC1=Nc2ccccc2/C1=C/c1c(O)[nH]c(=O)[nH]c1=O	1.4%	-1.2%	3.3%	?	-12.1%	-2.3%
COC[C@H]1OC(=O)c2coc3c2[C@@]1(C)C1=C(C3=O)[C@@H]2CCC(=O)[C@@]2(C)C[C@H]1OC(C)=O	nt	-8.5%	nt	89.1µM*	-10.2%	-25.9%
CCCCc1ccc(C(=O)O)nc1	5.4%[57.1 µM]	-6.1%	8.91µM*	-29.4%	4.1%	1.3%[60.1 µM]
CC(C)CN(CC(C)C)c1ccc(C=C2C(=O)NC(=S)NC2=O)cc1[N+](=O)[O-]	50.1µM*	25.1µM*	?	17.8µM*	9.2%	?
C=C(C)C(=O)OCC1CO1 (configuration not stated)	nt	nt	nt	nt	-2.7%	nt
SMILES	Pol beta inh	POLH inh	L3MBTL1 block	POLI inh	APEX1 inh	Pol kappa inh
CN1CCN(c2ccc(/C=C3\C(=O)NC(=S)N(c4cccc(Br)c4)C3=O)o2)CC1	-4.9%	?	-19.7%	?	2.6%	-17.3%
O=C1OC(c2ccc(O)c(S(=O)(=O)O)c2)(c2ccc(O)c(S(=O)(=O)O)c2)c2c(Br)c(Br)c(Br)c(Br)c21	nt	nt	nt	nt	18.5%	28.2µM*
O=C1CC=C2C3CC4N(CCC45c4ccccc4N1C25)CC3=CCO (configuration not stated)	nt	-13.8%	nt	13.4%	nt	-3.6%
O=C1NC(=O)C(=Cc2ccc(OCCOc3ccc([N+](=O)[O-])cc3)cc2)C(=O)N1	?	79.4µM*	39.8µM*	?	-12.0%	-34.2%
Cc1cc(C)cc(N2C(=O)NC(=O)/C(=C/c3cccn3-c3ccc(Cl)cc3)C2=O)c1	11.9%	79.4µM*	-8.3%	?	?	-5.3%
Cc1ccccc1N(CC(=O)NC1CCCC1)C(=O)c1csnn1	36.8%	-1.7%	6.8%	87.2%	10.7%	-4.6%
CC(C)(C)n1cccc1/C=C1\C(=O)NC(=O)N(c2ccccc2)C1=O	-9.8%	-15.4%	-1.3%	?	3.8%	-2.4%
CC(C)(Cl)Cl	nt	nt	nt	nt	1.0%	nt
O=C(O)c1ccc(-c2ccc3cc(C45CC6CC(CC(C6)C4)C5)c(O)cc3c2)cc1	nt	nt	nt	nt	-9.9%	?
CC[C@H](C)/C=C(C)/C=C/C1=CC2=C(Cl)C(=O)[C@@](C)(OC(C)=O)C(=O)C2=CO1	nt	20µM*	nt	?	nt	?
COC(=O)[C@@H]1[C@H]2CC[C@@H](C[C@H]1OC(=O)c1ccccc1)N2C	nt	nt	nt	nt	-3.3%	nt
CCOC(=O)c1c(NS(=O)(=O)c2ccccc2)n(CCCOC)c2nc3ccccc3nc12	0.6%	?	4.5%	1.12µM*	?	-22.0%
COCCCNC(=O)c1c(NC(=O)c2ccco2)n(Cc2ccccc2)c2nc3ccccc3nc12	9.5%	?	nt	3.16µM*	-3.9%	-26.7%
O=C1CC=C2C3CC4N(CCC45c4cc(O)c(O)cc4N1C25)CC3=CCBr (configuration not stated)	nt	?	nt	39.8µM*	nt	?
C=CCN1C(=O)NC(=O)/C(=C/C=C/c2ccccc2)C1=O	-11.0%	-12.9%	nt	68.8%	2.0%	-3.6%
CCc1ccc(NC(=O)Cn2c(=O)oc3cc(S(=O)(=O)NCc4ccccc4)ccc32)cc1	20µM*	-9.1%	nt	-12.6%	nt	-30.9%
Cc1cc(N2CCCCC2)nc2ccc(NC(=O)/C=C/c3ccc(OC(C)C)cc3)cc12	30.2%	-15.6%	nt	12.1%	nt	-1.8%
Cc1c(C(c2ccc(F)cc2)c2c(O)c3ccccc3oc2=O)c(=O)n(-c2ccccc2)n1C (configuration not stated)	-0.1%	-15.7%	12.9%	-19.1%	0.2%	-8.7%
ClCCN(CCCl)c1ccc(/C=C/c2sc3ccccc3[n+]2CCCCI)cc1	nt	nt	nt	89.1µM*	nt	28.2µM*
